{
  "source": "PubChem BioAssay (NCATS)",
  "key": {"[1]": {"test_system": "Zika virus NS2B-NS3 protease (unlinked complex)", "assay": "Primary screen GU Rhodamine qHTS for Zika virus inhibitors: Unlinked NS2B-NS3 protease assay (AID 1347159); note: nearly all actives have a fitted effect of over 60% in size", "procedure,_shortened": "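Buffer 10 mM Tris-HCl pH 8.0, 0.01% Tween 20. Unlinked protease 25 nM; compound preincubation 15 min, RT, protected from light. Substrate Rhod110, 1.5 microM; ~15% conversion in 15 min.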"}, "[2]": {"test_system": "Zika virus NS2B-NS3 protease (linked construct)", "assay": "Primary screen NINDS Rhodamine qHTS for Zika virus inhibitors (AID 1347160); note: nearly all actives have a fitted effect of over 55% in size", "procedure,_shortened": "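Aprotinin served as in-plate control. Conditions: 25 nM linked NS2B-NS3, pH 8.0 Tris buffer, titrated compounds, 15 min preincubation and 15 min reaction with 1.5 microM Rhod110 substrate at room temperature.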"}},
  "note": "Inconclusive results are not listed. A call without a number means that no potency is given here. Unmarked numbers belong to inactive results. The source made the active and inactive calls. Calls come from the whole dose curve; as a rule, active = well fitted inhibition curve with a large enough effect; inconclusive = small, poorly fitted or top-dose-only effect; inactive = no such curve, though single readings can be large or run the other way.",
  "data": [
    {"smiles": "C=CC(C)(O)CC/C=C(\\C)C(=O)OC1C(O)C(CO)OC(OC(=O)C23CCC(C)(C)CC2C2=CCC4C5(C)CCC(OC6OC(COC7OCC(OC(C)=O)C(O)C7OC7OC(COC(C)=O)C(O)C(O)C7O)C(O)C(O)C6O)C(C)(C)C5CCC4(C)C2(C)C(O)C3O)C1OC1OCC(OC2OCC(O)C(OC3OCC(O)C(O)C3O)C2O)C(O)C1O", "note": "(stereo not drawn)", "values": [
      {"measurement": "activity change, negative = inhibition", "setting": "[1]", "result": "18.4% [at 19.1 µM]"},
      {"measurement": "activity change, negative = inhibition", "setting": "[2]", "result": "18.5% [at 10.7 µM]"}
    ]},
    {"smiles": "COc1cc2occc2c(O[C@@H]2O[C@H](CO)[C@@H](O)[C@H](O)[C@H]2O)c1CCC(=O)O", "values": [
      {"measurement": "Potency", "setting": "[1]", "result": "inactive"},
      {"measurement": "Potency", "setting": "[2]", "result": "inactive"}
    ]},
    {"smiles": "COc1ccc(C2=N[C@@H](c3ccc(Cl)cc3)[C@@H](c3ccc(Cl)cc3)N2C(=O)N2CCNC(=O)C2)c(OC(C)C)c1", "values": [
      {"measurement": "Potency", "setting": "[1]", "result": "inactive"},
      {"measurement": "Potency", "setting": "[2]", "result": "inactive"}
    ]},
    {"smiles": "COc1cc2c(cc1OC)N1C(=O)C[C@]34C=CCN5CC[C@@H]2[C@@H](CC3)[C@]514", "values": [
      {"measurement": "Potency", "setting": "[1]", "result": "inactive"},
      {"measurement": "Potency", "setting": "[2]", "result": "inactive"}
    ]},
    {"smiles": "COc1cc(C)c(C(=O)O[C@H]2[C@@H](OC(C)=O)[C@H](n3ccc(=O)[nH]c3=O)O[C@@H]2CO)c(OC)c1", "values": [
      {"measurement": "Potency", "setting": "[1]", "result": "inactive"},
      {"measurement": "Potency", "setting": "[2]", "result": "inactive"}
    ]},
    {"smiles": "C/C=C(\\C)C(=O)O[C@H]1[C@@H](O[C@]2(COC(=O)CC(C)C)O[C@H](COC(=O)C(C)CC)[C@@H](OC(C)=O)[C@@H]2O)O[C@H](COC(C)=O)[C@@H](O)[C@@H]1O", "note": "(stereo partly drawn)", "values": [
      {"measurement": "Potency", "setting": "[1]", "result": "inactive"},
      {"measurement": "Potency", "setting": "[2]", "result": "inactive"}
    ]},
    {"smiles": "COC(=O)/C=C/C12COC(C)(C)C1C(O)C(OC(C)=O)C1(C)C2CCC2(C)C(c3ccoc3)OC(=O)C3OC321", "note": "(stereo not drawn)", "values": [
      {"measurement": "Potency", "setting": "[1]", "result": "inactive"},
      {"measurement": "Potency", "setting": "[2]", "result": "inactive"}
    ]},
    {"smiles": "CC(=O)C1=C(C)N(c2cccc(C(F)(F)F)c2)C(=O)N[C@H]1c1ccc(C#N)nc1", "values": [
      {"measurement": "Potency", "setting": "[1]", "result": "inactive"},
      {"measurement": "Potency", "setting": "[2]", "result": "inactive"}
    ]},
    {"smiles": "c1cc(OCCCN2CCCCC2)ccc1CN1CCCCC1", "values": [
      {"measurement": "Potency", "setting": "[1]", "result": "inactive"},
      {"measurement": "Potency", "setting": "[2]", "result": "inactive"}
    ]},
    {"smiles": "CC[C@]12C=CCN3CC[C@@]4(c5cc([C@@]6(C(=O)OC)C[C@H]7C[C@@H](C(C)(F)F)CN(Cc8c6[nH]c6ccccc86)C7)c(OC)cc5N(C)[C@H]4[C@@](O)(C(=O)OC)[C@@H]1OC(C)=O)[C@@H]32", "values": [
      {"measurement": "Potency", "setting": "[1]", "result": "inactive"},
      {"measurement": "Potency", "setting": "[2]", "result": "inactive"}
    ]},
    {"smiles": "CS(=O)(=O)N1CCC(NC(=O)c2[nH]ncc2NC(=O)c2c(Cl)cccc2Cl)CC1", "values": [
      {"measurement": "Potency", "setting": "[1]", "result": "inactive"},
      {"measurement": "Potency", "setting": "[2]", "result": "inactive"}
    ]},
    {"smiles": "C[C@@H]1N[C@H]2N(C1=O)c1ccccc1[C@@]2(O)C[C@@H]1C(=O)N[C@@H](C)c2nc3ccccc3c(=O)n21", "values": [
      {"measurement": "Potency", "setting": "[1]", "result": "inactive"},
      {"measurement": "Potency", "setting": "[2]", "result": "inactive"}
    ]},
    {"smiles": "C/C=C(\\C)C(=O)OCC1OC(OC2OC(COC(=O)/C(C)=C/C)C(OC3OC(CO)C(OC(=O)/C(C)=C/C)C(OC(=O)/C(C)=C/C)C3O)C(O)C2O)C(O)C(O)C1OC1OC(CO)C(OC(=O)/C(C)=C/C)C(OC(=O)/C(C)=C/C)C1O", "note": "(stereo not drawn)", "values": [
      {"measurement": "Potency", "setting": "[1]", "result": "inactive"},
      {"measurement": "Potency", "setting": "[2]", "result": "inactive"}
    ]},
    {"smiles": "CC1CCN(C(=O)CC#N)CC1N(C)c1ncnc2[nH]ccc12", "note": "(stereo not drawn)", "values": [
      {"measurement": "Potency", "setting": "[1]", "result": "inactive"},
      {"measurement": "Potency", "setting": "[2]", "result": "inactive"}
    ]},
    {"smiles": "CCn1cc(NC(=S)Nc2cc(Cl)ccc2OC)c(C(N)=O)n1", "values": [
      {"measurement": "Potency", "setting": "[1]", "result": "inactive"},
      {"measurement": "Potency", "setting": "[2]", "result": "inactive"}
    ]},
    {"smiles": "C=CC(C)(C)C12C=C(OC)C(=O)N3C(C(C)C)C(=O)NC31N(OC)c1ccccc12", "note": "(stereo not drawn)", "values": [
      {"measurement": "Potency", "setting": "[1]", "result": "inactive"},
      {"measurement": "Potency", "setting": "[2]", "result": "inactive"}
    ]},
    {"smiles": "C[C@H]1Oc2cc(cnc2N)-c2c(nn(C)c2C#N)CN(C)C(=O)c2ccc(F)cc21", "values": [
      {"measurement": "Potency", "setting": "[1]", "result": "inactive"},
      {"measurement": "Potency", "setting": "[2]", "result": "inactive"}
    ]},
    {"smiles": "C=CC(=O)Nc1cccc(CN2C(=O)N(c3c(Cl)c(OC)cc(OC)c3Cl)Cc3cnc(NCCCCN(CC)CC)nc32)c1", "values": [
      {"measurement": "Potency", "setting": "[1]", "result": "inactive"},
      {"measurement": "Potency", "setting": "[2]", "result": "inactive"}
    ]},
    {"smiles": "Cc1nc2ccc(Oc3ccc(F)cc3)cc2c(=O)n1C[C@H]1CCCN(C(C)C)C1", "values": [
      {"measurement": "Potency", "setting": "[1]", "result": "inactive"},
      {"measurement": "Potency", "setting": "[2]", "result": "inactive"}
    ]},
    {"smiles": "CCc1cnn2c(NCc3ccc[n+]([O-])c3)cc(N3CCCCC3CCO)nc12", "note": "(stereo not drawn)", "values": [
      {"measurement": "Potency", "setting": "[1]", "result": "inactive"},
      {"measurement": "Potency", "setting": "[2]", "result": "inactive"}
    ]},
    {"smiles": "CC1=C(C(=O)O)/C(=C\\CO[C@@H]2O[C@H](CO)[C@@H](O)[C@H](O)[C@H]2O)C(OC(=O)/C=C\\c2ccc(O)cc2)C1", "note": "(stereo partly drawn)", "values": [
      {"measurement": "Potency", "setting": "[1]", "result": "inactive"},
      {"measurement": "Potency", "setting": "[2]", "result": "inactive"}
    ]},
    {"smiles": "O=C(O)c1cc2cccc([N+](=O)[O-])c2[nH]1", "values": [
      {"measurement": "Potency", "setting": "[1]", "result": "inactive"},
      {"measurement": "Potency", "setting": "[2]", "result": "inactive"}
    ]},
    {"smiles": "COc1cc(O)c2c(c1)C1=C[C@H](O)[C@@H](O)C[C@]1(C)OC2=O", "values": [
      {"measurement": "Potency", "setting": "[1]", "result": "inactive"},
      {"measurement": "Potency", "setting": "[2]", "result": "inactive"}
    ]},
    {"smiles": "CC1=CC(=O)CC(C)(C)C1/C=C/C(C)O[C@@H]1O[C@H](CO)[C@@H](O)[C@H](O)[C@H]1O[C@@H]1OC[C@](O)(CO)[C@H]1O", "note": "(stereo partly drawn)", "values": [
      {"measurement": "Potency", "setting": "[1]", "result": "inactive"},
      {"measurement": "Potency", "setting": "[2]", "result": "inactive"}
    ]},
    {"smiles": "CC1OC(OC2C(C)OC(OC3C(OC(=O)C45CCC(C)(C)CC4C4=CCC6C7(C)CCC(OC8OC(C(=O)O)C(O)C(O)C8OC8OC(CO)C(O)C(OC9OC(C)C(O)C(O)C9O)C8O)C(C)(CO)C7CCC6(C)C4(C)CC5)OC(CO)C(O)C3O)C(O)C2O)C(O)C(O)C1O", "note": "(stereo not drawn)", "values": [
      {"measurement": "activity change, negative = inhibition", "setting": "[1]", "result": "1.27% [at 19.1 µM]"},
      {"measurement": "outcome", "setting": "[2]", "result": "inactive [at 10.7 µM]"}
    ]},
    {"smiles": "CC(C)C(C#N)O[C@@H]1O[C@H](CO[C@@H]2O[C@@H](C)[C@H](O)[C@@H](O)[C@H]2O)[C@@H](O)[C@H](O)[C@H]1O", "note": "(stereo partly drawn)", "values": [
      {"measurement": "Potency", "setting": "[1]", "result": "inactive"},
      {"measurement": "Potency", "setting": "[2]", "result": "inactive"}
    ]},
    {"smiles": "CC(C)C(=O)OC[C@H]1O[C@H](O[C@H]2O[C@H](CO)[C@@H](O)[C@H](O)[C@H]2O)[C@H](O)[C@@H](O)[C@@H]1O", "values": [
      {"measurement": "Potency", "setting": "[1]", "result": "inactive"},
      {"measurement": "Potency", "setting": "[2]", "result": "inactive"}
    ]},
    {"smiles": "CCC(C)C(=O)OC1CC(C)C=C2C=CC(C)C(CCC(O)CC(O)CC(=O)O)C21", "note": "(stereo not drawn)", "values": [
      {"measurement": "Potency", "setting": "[1]", "result": "inactive"},
      {"measurement": "Potency", "setting": "[2]", "result": "inactive"}
    ]},
    {"smiles": "O=C(CC1C(=O)Nc2ccccc21)OC[C@H]1O[C@@H](OCCc2ccc(O)cc2)[C@H](O)[C@@H](O)[C@@H]1O", "note": "(stereo partly drawn)", "values": [
      {"measurement": "Potency", "setting": "[1]", "result": "inactive"},
      {"measurement": "Potency", "setting": "[2]", "result": "inactive"}
    ]}
  ]
}
